RORgamma inh = qHTS for inhibitors of ROR gamma transcriptional activity; 5.4% of 310,000 active; Drosophila S2 Gal4-RORgamma UAS-luciferase reporter, 20 h; Potency, µM (titrated, usually from 53.6 µM), inactives show at the top dose activity change, negative = inhibition, hits mostly inhibitors; note: potency is the fitted concentration of half-maximal effect; % is set by controls: 0 for no effect and ±100 for the full control effect; nearly all actives have a fitted effect of over 60% in size
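Drosophila S2 cells stably expressing Gal4-DBD/mouse RORγ fusion under metallothionein promoter plus UAS-luciferase; compound 1 h, then 700 uM CuSO4 induction for 20 h at ambient temperature; inhibition read as reduced luminescence.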
uPA surface inh = qHTS for Inhibitors of Cell Surface uPA Generation; cell surface uPA generation assay, qHTS; Potency, µM (highest dose often 38.3 µM), inactives show at the highest dose activity change, negative = inhibition, actives largely listed as inhibitors; 0.31% of 330,000 active; AID 540303, 2011; active = well fitted inhibition curve with a large enough effect; inconclusive = small, poorly fitted or top-dose-only effect; inactive = no such curve, though single readings can be large or run the other way; tested in mouse RAW 264.7 cells; note: potency is the fitted concentration of half-maximal effect; % is set by controls: 0 for no effect and ±100 for the full control effect; nearly all actives have a fitted effect of over 55% in size
Gal4-VP16 FLuc = VP16 counterscreen qHTS for inhibitors of ROR gamma transcriptional activity | Potency, µM (doses to about 53.6 µM), for the others: at the highest dose activity, negative = inhibition, actives largely listed as inhibitors | Drosophila S2 Gal4-VP16 UAS-luciferase, luminescence, 20 h | 3.5% of 310,000 active;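 note: Gal4-VP16 expression switched on by copper sulfate through the metallothionein promoter; potency is the fitted concentration of half-maximal effect; % is set by controls: 0 for no effect and ±100 for the full control effect; nearly all actives have a fitted effect of over 50% in size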
TRPV1 ag = HTS Assay for Compounds that Act as Agonists of the Vanilloid Receptor 1. Transient receptor potential cation channel subfamily V member 1 (Homo sapiens), Q8NER1. activation, % at 8.33 µM. AID 540275, 2011. 0.19% of 320,000 active. TRPV1-expressing cells, Fluo-8 calcium influx, agonist mode; in the data active = activation above about 80%; inconclusive = between about 30% and that limit; note: 0% is about no effect
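TRPV1-expressing cells were cultured overnight at 35.5C and loaded with Fluo-8 calcium dye for 40 to 90 min at room temperature. After a 10 s baseline, compound was added and calcium influx was read kinetically for 3 min (ex 480/em 520 nm).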
TRPV1 potentiator = HTS Assay for Compounds that Act as Potentiators of the Vanilloid Receptor 1. TRPV1-expressing cells, Fluo-8 calcium influx, capsaicin EC20 potentiation. potentiation, % at 8.33 µM. 0.02% of 320,000 active. AID 540277, 2011; in the data active = potentiation above about 80%; inconclusive = between about 30% and that limit; note: 0% is about no effect
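TRPV1-expressing cells were cultured overnight at 35.5C and loaded with Fluo-8 calcium dye for 40 to 90 min at room temperature. After a 10 s baseline, compound was added and calcium influx was read kinetically for 3 min (ex 480/em 520 nm).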
* = called active by the depositor; ? = inconclusive; . = not tested or not shown; [ ] = another dose, or the depositor's remark. The list is not random: actives were taken first. Their share in the collection is about 5.8%. Unless noted, calls come from the whole dose curve; as a rule, active = well fitted curve in the direction sought with a large enough effect; inconclusive = small, poorly fitted or top-dose-only effect, or another doubt; inactive = no such curve, though single readings can be large; an effect the other way counts as inactive or inconclusive.

SMILES	RORgamma inh	uPA surface inh	Gal4-VP16 FLuc	TRPV1 ag	TRPV1 potentiator
C=CCSc1nnc(NC(=O)c2nc(SCC)ncc2Cl)s1	11µM*	.	?	0	0
FC(F)(F)c1cccc(NC(=S)NC(c2ccccc2)c2ccccc2)c1	7.1µM*	-14%	6.3µM*	?	-7
CN(C)c1ccc(/C=C(\C#N)C(=O)OCC(=O)N(C)C2CCS(=O)(=O)C2)cc1 (configuration not stated)	.	3%	.	10	16
NC(=O)C1=C(N=C2CCCCC2)CCCC1	.	1%	.	.	.
O[C@@H]1[C@@H]2c3cc4c(cc3CN3CCC(=C[C@@H]1O)[C@H]23)OCO4	?	.	2.5µM*	.	.
CCCC1O[C@@H]2C[C@H]3[C@@H]4CCC5=CC(=O)C=C[C@]5(C)[C@H]4[C@@H](O)C[C@]3(C)[C@]2(C(=O)CO)O1 (some centres not stated)	13µM*	-20%	4%	6	-4
COc1ccc(NS(=O)(=O)c2ccc(-n3cnnn3)cc2)cc1OC	-5%	-11%	10µM*	-4	12
COc1cc(C2NC(=O)C(C#N)=C(S)N2c2ccccc2)ccc1OC(C)C (configuration not stated)	10µM*	0%	?	-1	3
Cc1ccc(-c2n[nH]c(=S)nc2-c2ccc(C)cc2)cc1	5µM*	-10%	?	-1	-8
Cc1ccc(CNC(=O)[C@H](C)[C@@H]2C[C@@]2(C)[C@@H](NC(=O)OCc2ccccc2)c2ccccc2)o1	?	.	10%	.	.
Cc1sc2ncnc(SCC(=O)c3ccc(Cl)s3)c2c1C	37%	.	-10%	3	28
Cc1nc(SCc2nc3ccccc3[nH]2)c2oc3ccc(Br)cc3c2n1	.	0%	.	.	.
COc1ccc(C(=O)OCC(=O)Nc2cccc(S(=O)(=O)N3CCCCCC3)c2)cc1[N+](=O)[O-]	.	4%	.	.	.
Cc1ccccc1NC(=S)N1CCN(c2ccccc2C)CC1	2.8µM*	-1%	5.6µM*	8	-10
O=C(CCSCCc1ccccn1)Nc1ccc(Cc2ccncc2)cc1	3%	-2%	-6%	?	-11
Cc1ccnc(NC(=O)c2ccc([N+](=O)[O-])s2)c1	-104%	?	?	7	-13
COc1cc2c3nnc(-c4ccc(F)cc4)c-3cn(Cc3ccc(C)cc3)c2cc1OC	5µM*	24%	4µM*	0	-19
CN(CC1CCCO1)S(=O)(=O)c1ccc(C(=O)Nc2nc(-c3ccccn3)cs2)cc1 (configuration not stated)	7.9µM*	4µM*	11µM*	0	10
CN(CCOc1ccccc1)C(=O)C1CCC(=O)N(CCN2CCOCC2)C1 (configuration not stated)	-30%	2%	-13%	-1	-19
COc1cccc(C(=O)Cn2c(=N)n(C)c3ccccc32)c1	10µM*	-14%	?	3	3
Cc1cc(NC(=O)COC(=O)C2CCN(S(=O)(=O)c3c(Cl)cccc3Cl)CC2)no1	5µM*	6%	-5%	10	-9
Clc1ccc(Sc2oc(/C=N/n3cnnc3)cc2Br)cc1	6%	17%	-1%	3	?
COc1ccc(CNC(=O)CN(C(=O)CCC(=O)Nc2ccccn2)c2ccc(C)cc2)cc1	7%	-1%	9%	0	8
O=C(N/N=C/c1sc(N2CCOCC2)nc1-c1ccccc1)c1ccc(O)cc1	5%	4%	-3%	2	8
Cc1c(CN2CCCC(C(=O)Nc3cccc(-n4cccn4)c3)C2)cnn1C (configuration not stated)	-6%	7.9µM*	5%	9	-12
SMILES	RORgamma inh	uPA surface inh	Gal4-VP16 FLuc	TRPV1 ag	TRPV1 potentiator
CS(=O)(=O)c1nc(-c2ccccc2)cc(C(F)(F)F)n1	0.5µM*	-12%	1.6µM*	-2	13
S=C(c1cn(Cc2ccc(Br)cc2)c2ccccc12)N1CCOCC1	14µM*	-10%	?	6	24
CCOc1ccc(N=Cc2ccc3ccccc3c2)cc1	3%	1%	-11%	4	5
COc1cccc(C(=O)CC2c3c(c(Br)c4c(c3OC)OCO4)CCN2C)c1 (configuration not stated)	7%	.	-12%	.	.
COc1ccc(-c2c[n+](CC(=O)OC3CC(C)CCC3C(C)C)c3n2CCC3)cc1 (configuration not stated)	?	6.3µM*	7.9µM*	2	-5
Cc1cccc(N2C(=O)CC(Sc3ncn[nH]3)C2=O)c1 (configuration not stated)	13µM*	-8%	-11%[10 µM]	2	-12
Cc1csc(NC(=O)c2cc3c(s2)CCCC3)n1	10%	?	?	4	-9
Cc1ccc(Cl)c(OCC(=O)Nc2cccnc2)c1	2%	11%	2%	22	-12
O=C(CCCn1c(=S)[nH]c2ccsc2c1=O)Nc1ccc2c(c1)OCCO2	11µM*	3%	?	-10	20
COc1ccc(OC)c(CN2CCN(C(=O)CCC(=O)c3cccs3)CC2)c1	.	1%	.	1	10
COc1ccc(Cl)cc1C(=O)Nc1nc2ccccc2[nH]1	2.2µM*	-15%	6.3µM*	?	-12
COc1ccc(C(=O)Nc2ccc(OC)c([N+](=O)[O-])c2)cc1Br	-1%	?	-14%[10 µM]	?	-16
O=C(Nc1ccc(N2CCCCCC2)cc1)c1ccccc1Cl	18%	-15%	7%	?	-11
CC(=O)N1c2ccccc2[C@@H](C)[C@@H]1C	.	-1%	.	-1	3
COc1ccc(CNC(=S)Nc2cccc(C)c2)cc1	10µM*	0%	20µM*	?	-15
CCOC(=O)c1sc2nc(C)nc(SCC(=O)N(C)C3CCS(=O)(=O)C3)c2c1C (configuration not stated)	13µM*	15%	-4%	-3	4
COc1cc(/C=N/NC(=O)C[n+]2ccccc2)cc(OC)c1OC(C)=O	26%	-4%	-3%	2	-5
COc1ccc(C(=O)CCS(=O)(=O)c2ccc(C)cc2)cc1OC	2.8µM*	-12%	4.5µM*	3	3
O=C1C=C(N(CCO)Cc2ccccc2)c2ccccc2C1=O	7.1µM*	-13%	?	0	2
CCCCC1=CC2=C(OC(C)=O)C(=O)C(C)(OC(=O)CC)C(=O)C2=CO1 (configuration not stated)	-2%	.	5%	.	.
O=C(O)c1ccc2c(c1)C(=O)N([C@]1(C(=O)O)C[C@H]1c1ccccc1)C2=O	-3%	.	-12%	.	.
